Assay results as given in PubChem BioAssay AID720504 (National Center for Advancing Translational Sciences (NCATS), 2013).
Hit rate of the full screen: of about 360,000 compounds, about 10,000 (2.8%) were called active. Not shown: some 4% with an inconclusive outcome. The call rests on the fitted dose curve; in most records, active means well fitted inhibition curve with a large enough effect; inconclusive means small, poorly fitted or top-dose-only effect; inactive means flat fitted curve, though single readings scatter. What follows is part of a selection rich in actives, with near analogues and random picks from the rest.

Each molecule was assayed against Serine/threonine-protein kinase PLK1 (Homo sapiens) (UniProt P53350) (assay: qHTS for Inhibitors of PLK1-PDB (polo-like kinase 1 - polo-box domain): Primary Screen). Conditions: Plk1 PBD binding of FITC phosphopeptide, fluorescence polarization.
Serine/threonine-protein kinase PLK1 (Homo sapiens), sequence (P53350 whole entry, looked up, the tested form may be a part): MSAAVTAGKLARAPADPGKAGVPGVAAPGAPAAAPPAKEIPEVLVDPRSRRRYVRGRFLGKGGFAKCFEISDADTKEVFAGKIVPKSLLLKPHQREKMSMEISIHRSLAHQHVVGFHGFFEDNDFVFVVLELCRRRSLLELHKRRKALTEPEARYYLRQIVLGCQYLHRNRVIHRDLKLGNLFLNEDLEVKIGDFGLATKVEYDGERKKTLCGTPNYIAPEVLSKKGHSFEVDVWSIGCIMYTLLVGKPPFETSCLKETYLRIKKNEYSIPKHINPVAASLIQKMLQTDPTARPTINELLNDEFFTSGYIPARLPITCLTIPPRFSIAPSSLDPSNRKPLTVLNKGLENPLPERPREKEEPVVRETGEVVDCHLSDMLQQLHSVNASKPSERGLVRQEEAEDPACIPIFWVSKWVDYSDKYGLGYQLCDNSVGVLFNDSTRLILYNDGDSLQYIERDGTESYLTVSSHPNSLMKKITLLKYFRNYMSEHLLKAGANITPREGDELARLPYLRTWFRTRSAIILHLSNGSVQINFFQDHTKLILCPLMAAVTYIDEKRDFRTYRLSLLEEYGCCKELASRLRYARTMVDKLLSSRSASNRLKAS
Further: nearly all actives have a fitted effect of over 65% in size.
On the % scale 0 is the no-effect control and ±100 the full control effect; potency means the concentration at half of the fitted maximal effect.
Wherever Max response, negative = inhibition is given: series mostly up to about 57 µM.

Potency, active:
COc1ccc(CNC(=O)C2CCN(S(C)(=O)=O)CC2)cc1 21.2 µM
CCN1CCN(C(c2cccnc2)c2cc(Cl)c3cccnc3c2O)CC1 (stereo not given) 10.6 µM
CCc1nnc(NC(=O)C2CC(=O)N(c3ccc4c(c3)OCCO4)C2)s1 (stereo not given) 13.4 µM
Cc1cc(C)nc(NS(=O)(=O)c2ccc(N/C=C\C(=O)c3cccs3)cc2)n1 26.7 µM
O=C1CC[C@H](O)CCN1[C@H](CSc1ccc(Br)cc1)Cc1ccccc1 11.9 µM
O=C(NC1CC1)C(Cc1ccccc1)NS(=O)(=O)c1ccccc1F (stereo not given) 23.8 µM
CC(=O)N1c2ccc(S(=O)(=O)NCCC(=O)N(C)C3CCCCC3)cc2CC1C (stereo not given) 2.99 µM
CCOc1ccc(-n2c(SCC(N)=O)nnc2-c2ccco2)cc1 15 µM

Max response, negative = inhibition, inactive:
CC(C)Oc1ccc(CN2CCC2(C)C(=O)NCc2ccc(C(F)(F)F)cc2)cc1 (stereo not given) 6.37%
CN(C)c1ccc(-c2nnc(-c3cccnc3)o2)cc1 3.15%
COc1cc(/C=C(\C#N)C(=O)Nc2ccc3ccccc3c2)c([N+](=O)[O-])cc1OC -1.73%
CN(C)c1cc(-c2ccc(F)cc2)oc(=O)c1Cl -4.6%
COc1ccc(CNC(=O)CSc2n[nH]c(N)n2)cc1OC -18.3%
CSC1=NN(c2ccccc2)CN(c2ccccc2)N1C 3.5%
Cc1cccc(C)c1NC(=O)CNC(=O)c1ccc(N2CCOCC2)c([N+](=O)[O-])c1 -13.7%
CN(Cc1ccccc1F)C(=O)C(Cc1ccccc1)NC(=O)c1ccccc1 (stereo not given) -7.43%
CC(=O)C[C@@H]1OC[C@H](C)N1S(=O)(=O)c1ccc(C)cc1 -5.26%
COC(=O)C1=CN(C)C=C(C(=O)OC)C1c1ccc(Cl)cc1Cl 2.45%
COc1ccc(C(NC(=O)C2CCN(CCCc3ccccc3)CC2)c2cccs2)cc1 (stereo not given) -15.3%
CN1OC[C@@H]2CN(S(=O)(=O)c3cccc4ccccc34)[C@H](c3ccc(N4CCCCC4)cc3)C[C@@H]21 -17.2%
CC1CC(C)CN(C(=O)C2CC(=O)N(c3ccc(F)cc3)C2)C1 (stereo not given) -7.49%
COCCCn1c(C(=O)NC2CCCCC2)cc2c(=O)n3cccc(C)c3nc21 -6.64%
CC(=O)Nc1ccc(NC(=O)CSc2nnc(C3CC3)n2-c2ccccc2)cc1 7.6%
Cc1ccc(S(=O)(=O)N2CCN(C(=O)N3CCOCC3)CC2)c(C)c1 3.35%
O=C(Oc1ccc([N+](=O)[O-])cc1)c1ccc2ccccc2n1 -21.6%
O=C(Nc1ccc(Cl)cc1)c1csc([C@H]2C[C@H](O)[C@@H](CO)O2)n1 -10.3%
Cc1ccccc1C(=O)Nc1ccccc1Sc1ccccc1 2.65%
CCc1nc2c(OCCC3CCCCC3)cccn2c1N(C)C(=O)c1ccco1 -5.85%
CCN(CCN(C)C)C(=O)c1ccc2nc(C)c(N(C)C(=O)CCc3ccccc3)n2c1 2.39%
CC(C)(C)c1cc(C(=O)NCc2cccnc2)ccn1 -6.13%
O=C(COc1ccc(S(=O)(=O)N2CCCC2)cc1[N+](=O)[O-])N1CCCCC1 0.94%
C[C@@H]1CN([C@@H](C)CO)S(=O)(=O)c2ccc(C#Cc3cccc(F)c3)cc2O[C@H]1CN(C)S(=O)(=O)c1cn(C)cn1 -28.6%
Cc1ccc(-c2c(N)nc3ncccn23)cc1 2.55%
CCCNC(=O)c1c(Cl)cnn1-c1ccc(C)cc1 -6.94%
COc1ccccc1CC1(C)C(=O)Nc2ccc(OC(F)(F)F)cc21 (stereo not given) -13.6%
CN(CCc1ccccn1)C(=O)c1ccc(OC2CCN(Cc3ccccn3)CC2)cc1 5.54%
CO[C@@H]1CN(C)C(=O)c2cc(NC(=O)Nc3cc(F)ccc3F)ccc2OC[C@H](C)N(C(=O)c2ccccn2)C[C@@H]1C -4.19%
COc1ccc([C@H]2N[C@]3(CCCN(CC4CCCCC4)C3=O)[C@H]3C(=O)N(C)C(=O)[C@@H]23)cc1 -7.68%
COc1ccc([C@H]2CC(=O)C[C@@H](CCn3cc(CC4CCCC4)nn3)O2)cc1 2.62%
COc1ccc(C2=NN(C(=O)CCC(=O)O)C(c3cccs3)C2)cc1OC (stereo not given) -7.47%
O=C(NCc1cccnc1)c1cc(C2CCCN(C(=O)CCCc3ccccc3)C2)on1 (stereo not given) 7.06%
Cc1ccc2nc(SCc3nnc(-c4ccccc4[N+](=O)[O-])o3)c(C#N)cc2c1 -9%
O=C1NC(O)CCN1C1CC(O)C(CO)O1 (stereo not given) -1.57%
CS(=O)(=O)/C(C#N)=C/c1cccn1S(=O)(=O)c1ccc([N+](=O)[O-])cc1 -19.8%
NC(Cc1ccc(F)cc1)c1csc(Nc2nncc3ccccc23)n1 (stereo not given) -1.72%
